From PubChem BioAssay (Tox21)
Where “and” joins values, the source holds several entries; their conditions need not be identical. Identical values can stand only once. Results filed as inconclusive are left out. Entries that show only a call come without a potency. A structure can be active in one record and inactive in another. Calls of active or inactive are those of the source. Unless noted, calls come from the whole dose curve.

Columns and labels:
[1] = Nuclear factor erythroid 2-related factor 2/antioxidant responsive element (Nrf2/ARE) small molecule agonists: qHTS cell viability counter screen in human keratinocytes (AID 1919968; active = well fitted curve in the direction sought with a large enough effect in the repeat runs; an effect the other way counts as inactive or inconclusive; note: nearly all actives have a fitted effect of over 55% in size; note: potency is the fitted concentration of half-maximal effect)
Outline: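 CellTiter-Fluor fluorescence, read 1 h after reagent, gave viability in the same wells as the ARE-luciferase assay. KeratinoSens cells (1,500/well) had 23 h compound exposure at 37 C/5% CO2 following 5 h plating.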

[2] = Nuclear factor erythroid 2-related factor 2/antioxidant responsive element (Nrf2/ARE) small molecule agonists: luciferase reporter gene qHTS assay in human keratinocytes (AID 1919969); note: nearly all actives have a fitted effect of over 35% in size; note: potency is the fitted concentration of half-maximal effect
[3] = biological target: Gonadotropin-releasing hormone receptor (Homo sapiens) (UniProt P30968); assay: Human gonadotropin-releasing hormone receptor (GnRHR) small molecule agonists, calcium flux assay in GnRHR-HEK293 cells (AID 1920063); note: nearly all actives have a fitted effect of over 35% in size
Outline: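 Agonist mode: compounds at 15 concentrations, in triplicate, went onto calcium dye-loaded GnRHR-HEK293 cells. Intracellular calcium was then followed as 480/540 nm fluorescence at 1 s intervals over 3 min.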

[4] = biological target: KiSS-1 receptor (Homo sapiens) (UniProt Q969F8); assay: Human kisspeptin (KISS1R) small molecule agonists, calcium flux assay in KISS1R-HEK293 cells (AID 1920064; active = well fitted curve in the direction sought with a large enough effect in the repeat runs; an effect the other way counts as inactive or inconclusive)
Outline: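 Agonist mode: intracellular calcium rise tracked at 1 s intervals over 3 min (480/540 nm) immediately after compound addition to dye-loaded KISS1R-HEK293 stable cells. Each compound tested at 15 concentrations in triplicate.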

[5] = G protein-coupled receptor (GPCR) small molecule agonists, calcium flux assay: HEK293 wild type cell line counter screen (AID 1920065)
Outline: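 Calcium flux counter screen: compound added in agonist mode at 15 concentrations in triplicate to dye-loaded parental HEK293 cells. Fluorescence (480/540) read kinetically for 3 min; ATP served as positive control.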

[6] = p53 small molecule agonists, cell-based qHTS assay with human liver microsomes (AID 1963577);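 note: p53 response element beta-lactamase reporter cells with liver microsomes plus NADPH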
Outline: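 Steps: plate p53RE-bla cells, incubate 5 h at 37 C; add compound in DMSO; add microsomes (0.5 mg/mL final) and NADPH (0.5 mg/mL final); incubate 16 h at 37 C; add LiveBLAzer, 2 h RT; read fluorescence.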

[7] = p53 small molecule agonists, cell-based qHTS assay with rat liver microsomes (AID 1963578)
Outline: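 Metabolic activation is supplied by rat liver microsomes with NADPH (each 0.5 mg/mL final). p53RE-bla cells incubate with compound 16 h at 37 C; reporter activity is measured by LiveBLAzer fluorescence.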

[8] = p53 small molecule agonists, cell-based qHTS assay: qHTS cell viability counter screen (AID 1963581); note: nearly all actives have a fitted effect of over 45% in size; note: potency is the fitted concentration of half-maximal effect
Outline: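 Counter screen read by CellTiter-Glo luminescence (ATP content, 30 min at room temperature), run in the same wells as the beta-lactamase reporter read. HCT-116 p53RE-bla cells saw compounds for 16 h at 37 C.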

[9] = p53 small molecule agonists, cell-based qHTS assay (AID 1963582; active = well fitted activation curve with a large enough effect in the signal ratio in the repeat runs, not every such curve was filed as active; the % refers to the signal ratio)
Outline: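 Read-out is beta-lactamase FRET fluorescence after 2 h at room temperature with LiveBLAzer B/G substrate. p53 response element-bla cells were treated 16 h at 37 C with compounds in DMSO, added 5 h after seeding.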

[10] = biological target: 5-hydroxytryptamine receptor 2A (Homo sapiens) (UniProt P28223); assay: 5-hydroxytryptamine receptor 2A (HTR2A) small molecule antagonists, cell-based qHTS assay (AID 1963586); note: nearly all actives have a fitted effect of over 45% in size
Outline: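 CHO cells stably expressing human HTR2A were plated for 18 h at 37 C, then loaded with calcium dye for 1 h. Compounds were preincubated 5 min at room temperature before DOI (4 nM solution) was added. Kinetic fluorescence was read for 3 min.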

[11] = biological target: 5-hydroxytryptamine receptor 2A (Homo sapiens) (UniProt P28223); assay: 5-hydroxytryptamine receptor 2A (HTR2A) small molecule agonists, cell-based qHTS assay (AID 1963587); note: nearly all actives have a fitted effect of over 30% in size
Outline: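 CHO cells stably expressing human HTR2A, plated 18 h, loaded with calcium dye 1 h at 37 C. Agonist mode: compounds added and intracellular calcium fluorescence recorded kinetically for 2 min at 1 sec intervals.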

[12] = biological target: Muscarinic acetylcholine receptor M1 (Homo sapiens) (UniProt P11229); assay: Cholinergic receptor muscarinic 1 (CHRM1) small molecule antagonists, cell-based qHTS assay (AID 1963588); note: nearly all actives have a fitted effect of over 40% in size; note: potency is the fitted concentration of half-maximal effect
Outline: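 Compounds were tested at 15 concentrations in three independent runs. Dye-loaded CHRM1-CHO cells were exposed 5 min at room temperature before stimulation by acetylcholine added at 50nM. Intracellular calcium was read kinetically on FDSS for 3 min.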

[13] = cAMP Responsive Elements (CRE) small molecule agonists, cell-based qHTS assay (AID 1963590)
Outline: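 Agonist mode: compound added to CRE-bla HEK 293T cells (2,000/well, 18 h after plating) for 3 h at 37 C/5% CO2. Reporter activity detected via FRET beta-lactamase substrate, 2 h room-temperature loading.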

[14] = cAMP Responsive Elements (CRE) small molecule antagonists, cell-based qHTS assay (AID 1963591; active = well fitted inhibition curve with a large enough effect in the signal ratio in the repeat runs, not every such curve was filed as active; the % refers to the signal ratio)
Outline: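 Antagonist mode: compounds are added alongside the adenylyl cyclase activator NKH477 (0.25 uM final) to CRE-bla HEK293T cells for 3 h. LiveBLAzer FRET substrate, 2 h at room temperature, reports bla expression.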

[15] = biological target: Beta-2 adrenergic receptor (Homo sapiens) (UniProt P07550); assay: Adrenergic beta2 receptor (ADRB2) small molecule antagonists, cell-based qHTS assay (AID 1963592); note: series mostly up to about 92 µM; nearly all actives have a fitted effect of over 50% in size
Outline: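 Assay format: CHO-ADRB2 cells, 18-20hr seeding at 37C/5% CO2, then compound plus 1nM isoproterenol agonist mix for 0.5hr RT. Homogeneous time-resolved fluorescence cAMP detection after 1hr, expressed as 665/615 nm ratio.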

[16] = biological target: Beta-2 adrenergic receptor (Homo sapiens) (UniProt P07550); assay: Adrenergic beta2 receptor (ADRB2) small molecule agonists, cell-based qHTS assay (AID 1963593);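 note: CHO cells stably overexpressing human ADRB2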
Outline: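 CHO cells stably over-expressing ADRB2 were plated overnight at 37C, then dosed with compounds plus a stimulation mix containing 100uM IBMX and 25uM Ro-20-1724 for 0.5hr at room temperature. cAMP was measured by HTRF competition, 1hr.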

[17] = biological target: D(2) dopamine receptor (Homo sapiens) (UniProt P14416); assay: Dopamine D2 receptor (DRD2) small molecule antagonists, cell-based qHTS assay (AID 1963595; active = well fitted inhibition curve with a large enough effect in the signal ratio in the repeat runs, with a control signal flat; the % refers to the signal ratio)
Outline: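 HEK293 cells stably expressing DRD2 were preincubated with 0.1 mM Ro20-1724, then with compound for 10 min at room temperature. Cells were stimulated with 200 nM NKH477 plus 12 nM quinpirole for 30 min, and cAMP was read by HTRF.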

[18] = p53 small molecule agonists, cell-based qHTS assay with rat liver microsomes: qHTS cell viability counter screen (AID 1963580); note: nearly all actives have a fitted effect of over 45% in size
Outline: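 After the beta-lactamase ratio was read, CellTiter-Glo was added to the same wells and luminescence measured at 30 min; cells had been treated 16 h at 37 C with compounds, rat liver microsomes and NADPH (0.5 mg/mL final each).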

[19] = biological target: D(2) dopamine receptor (Homo sapiens) (UniProt P14416); assay: Dopamine D2 receptor (DRD2) small molecule agonists, cell-based qHTS assay (AID 1963594); note: nearly all actives have a fitted effect of over 35% in size
Outline: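 HEK293 cells stably expressing human DRD2, pre-treated with PDE inhibitor Ro20-1724 (0.1 mM final) and compound 10 min at room temperature, then stimulated with NKH477 (200nM […]) for 30 min. cAMP read by HTRF (665/620 nm).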

[20] = p53 small molecule agonists, cell-based qHTS assay with human liver microsomes: qHTS cell viability counter screen (AID 1963579); note: nearly all actives have a fitted effect of over 45% in size; note: potency is the fitted concentration of half-maximal effect
Outline: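 After the 460/530 nm beta-lactamase read, CellTiter-Glo was added to the same wells and luminescence measured after 30 min at room temperature, giving viability of p53RE-bla cells treated 16 h with compounds plus microsomes and NADPH.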

Sequence of Beta-2 adrenergic receptor (Homo sapiens) (P07550 whole entry, looked up): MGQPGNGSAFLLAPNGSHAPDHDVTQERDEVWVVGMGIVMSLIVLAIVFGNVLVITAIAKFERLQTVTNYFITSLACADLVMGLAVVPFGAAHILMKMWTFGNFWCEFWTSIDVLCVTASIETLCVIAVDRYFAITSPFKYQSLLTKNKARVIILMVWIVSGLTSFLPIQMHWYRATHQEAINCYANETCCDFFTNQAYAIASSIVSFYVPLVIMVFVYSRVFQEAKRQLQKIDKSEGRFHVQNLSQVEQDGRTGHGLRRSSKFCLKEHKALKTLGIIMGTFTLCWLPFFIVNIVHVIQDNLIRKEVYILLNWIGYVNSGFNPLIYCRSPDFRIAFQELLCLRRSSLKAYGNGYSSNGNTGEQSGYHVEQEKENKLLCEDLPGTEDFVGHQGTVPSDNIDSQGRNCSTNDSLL
Sequence of Gonadotropin-releasing hormone receptor (Homo sapiens) (P30968 whole entry, looked up): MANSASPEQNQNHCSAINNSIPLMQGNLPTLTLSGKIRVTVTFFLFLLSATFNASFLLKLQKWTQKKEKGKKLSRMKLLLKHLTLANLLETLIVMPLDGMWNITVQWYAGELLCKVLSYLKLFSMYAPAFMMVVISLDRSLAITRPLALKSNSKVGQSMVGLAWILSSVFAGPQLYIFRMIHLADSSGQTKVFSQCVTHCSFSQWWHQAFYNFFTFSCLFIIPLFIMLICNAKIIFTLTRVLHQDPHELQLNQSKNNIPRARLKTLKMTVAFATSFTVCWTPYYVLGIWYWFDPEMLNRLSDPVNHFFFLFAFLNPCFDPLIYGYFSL
Sequence of Muscarinic acetylcholine receptor M1 (Homo sapiens) (P11229 whole entry, looked up): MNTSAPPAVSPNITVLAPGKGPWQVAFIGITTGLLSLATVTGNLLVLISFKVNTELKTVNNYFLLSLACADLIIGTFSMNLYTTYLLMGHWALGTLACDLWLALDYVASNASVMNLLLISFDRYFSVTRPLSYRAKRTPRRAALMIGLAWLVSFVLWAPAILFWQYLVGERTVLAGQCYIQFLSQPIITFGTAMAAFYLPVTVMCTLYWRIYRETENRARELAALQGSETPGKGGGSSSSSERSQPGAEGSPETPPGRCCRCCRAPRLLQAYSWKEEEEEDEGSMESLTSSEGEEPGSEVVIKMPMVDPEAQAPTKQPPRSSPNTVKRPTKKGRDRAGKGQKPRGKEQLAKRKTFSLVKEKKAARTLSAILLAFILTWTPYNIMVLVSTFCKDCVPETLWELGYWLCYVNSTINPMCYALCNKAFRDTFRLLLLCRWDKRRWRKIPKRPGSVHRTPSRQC
Sequence of D(2) dopamine receptor (Homo sapiens) (P14416 whole entry, looked up): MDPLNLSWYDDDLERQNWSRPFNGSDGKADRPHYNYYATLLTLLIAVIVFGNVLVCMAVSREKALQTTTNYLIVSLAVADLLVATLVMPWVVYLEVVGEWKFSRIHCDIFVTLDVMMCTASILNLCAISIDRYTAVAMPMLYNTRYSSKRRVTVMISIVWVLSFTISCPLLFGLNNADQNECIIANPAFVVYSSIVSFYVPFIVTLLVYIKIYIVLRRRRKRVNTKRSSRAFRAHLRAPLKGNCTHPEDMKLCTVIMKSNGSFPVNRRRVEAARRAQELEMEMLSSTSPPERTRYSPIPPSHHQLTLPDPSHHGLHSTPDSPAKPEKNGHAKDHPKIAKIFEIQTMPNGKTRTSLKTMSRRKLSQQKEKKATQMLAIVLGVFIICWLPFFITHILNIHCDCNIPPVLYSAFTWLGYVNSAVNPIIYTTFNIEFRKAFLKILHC
Sequence of 5-hydroxytryptamine receptor 2A (Homo sapiens) (P28223 whole entry, looked up): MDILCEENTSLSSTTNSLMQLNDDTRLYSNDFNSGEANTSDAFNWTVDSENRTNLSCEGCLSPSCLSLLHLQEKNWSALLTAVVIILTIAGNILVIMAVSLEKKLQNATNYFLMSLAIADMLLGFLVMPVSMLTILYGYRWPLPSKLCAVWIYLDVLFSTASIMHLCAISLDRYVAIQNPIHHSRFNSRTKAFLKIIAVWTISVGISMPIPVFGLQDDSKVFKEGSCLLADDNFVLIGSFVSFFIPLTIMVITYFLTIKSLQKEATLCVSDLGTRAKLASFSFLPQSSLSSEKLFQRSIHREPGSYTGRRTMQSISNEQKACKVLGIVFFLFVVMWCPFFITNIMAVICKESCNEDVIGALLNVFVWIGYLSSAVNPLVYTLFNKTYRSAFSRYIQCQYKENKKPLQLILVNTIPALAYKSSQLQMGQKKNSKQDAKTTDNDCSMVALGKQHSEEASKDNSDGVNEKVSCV
Sequence of KiSS-1 receptor (Homo sapiens) (Q969F8 whole entry, looked up): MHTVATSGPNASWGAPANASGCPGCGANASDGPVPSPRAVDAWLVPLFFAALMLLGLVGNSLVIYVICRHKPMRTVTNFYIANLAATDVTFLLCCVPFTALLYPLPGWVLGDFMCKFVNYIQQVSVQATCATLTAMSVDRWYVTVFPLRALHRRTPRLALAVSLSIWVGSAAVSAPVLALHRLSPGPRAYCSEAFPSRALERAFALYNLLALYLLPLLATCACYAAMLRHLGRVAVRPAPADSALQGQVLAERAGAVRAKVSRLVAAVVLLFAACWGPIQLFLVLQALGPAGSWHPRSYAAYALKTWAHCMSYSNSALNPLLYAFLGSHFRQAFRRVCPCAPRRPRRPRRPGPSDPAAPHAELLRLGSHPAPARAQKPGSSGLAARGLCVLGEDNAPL

Structure (SMILES) | Potency [1] | Potency [2] | Potency [3] | Potency [4] | Potency [5] | Potency [6] | Potency [7] | Potency [8] | Potency [9] | Potency [10] | Potency [11] | Potency [12] | Potency [13] | Potency [14] | Potency [15] | Potency [16] | Potency [17] | Potency [18] | Potency [19] | Potency [20]
CCCCOC(=O)COc1ccc(Cl)cc1Cl | inactive | 69.4 µM (active) and inactive | inactive | inactive | inactive | inactive | inactive | inactive | inactive | inactive | inactive | inactive | inactive | inactive | inactive | inactive | inactive | – | – | –
C=CCNC(N)=S | inactive | inactive | inactive | inactive | inactive | inactive | inactive | inactive | inactive | inactive | inactive | inactive | inactive | inactive | inactive | – | inactive | inactive | inactive | –
O=C1CCCC1 | inactive | inactive | inactive | inactive | inactive | inactive | inactive | inactive | inactive | inactive | inactive | inactive | inactive | inactive | inactive | – | – | inactive | – | –
Cc1ccc(N)c(S(=O)(=O)O)c1 | inactive | inactive | inactive | inactive | inactive | inactive | inactive | inactive | inactive | inactive | inactive | inactive | inactive | inactive | inactive | – | inactive | inactive | inactive | –
CCCCCCCCCCO | inactive | inactive | inactive | inactive | inactive | inactive | inactive | inactive | inactive | inactive | inactive | inactive | inactive | inactive | inactive | inactive | inactive | inactive | inactive | –
CC(=O)OCC(=O)[C@@]12N=C(C)O[C@@H]1C[C@H]1[C@@H]3CCC4=CC(=O)C=C[C@]4(C)[C@H]3[C@@H](O)C[C@@]12C | inactive | inactive | inactive | inactive | inactive | inactive | inactive | inactive | – | inactive | inactive | inactive | inactive | inactive | inactive | – | inactive | inactive | inactive | –
CC(=O)CCc1ccccc1 | inactive | inactive | inactive | inactive | inactive | inactive | inactive | – | inactive | inactive | inactive | inactive | inactive | inactive | inactive | inactive | inactive | inactive | – | –
Brc1ccc(Oc2ccc(Br)cc2)cc1 | inactive | inactive | inactive | inactive | inactive | inactive | inactive | inactive | inactive | inactive | inactive | inactive | inactive | inactive | inactive | inactive | inactive | – | inactive | –
C=C(C)C(N)=O | inactive | inactive | inactive | inactive | inactive | inactive | inactive | inactive | inactive | inactive | inactive | 847 nM (active) and inactive | inactive | inactive | inactive | inactive | inactive | inactive | inactive | –
CCCCOCCO | inactive | inactive | inactive | inactive | inactive | inactive | inactive | inactive | inactive | inactive | inactive | inactive | inactive | inactive | inactive | – | inactive | inactive | – | –
C/C=C/c1ccc(O)c(OC)c1 | inactive | inactive | inactive | inactive | inactive | inactive | inactive | inactive | inactive | – | – | – | inactive | inactive | – | inactive | inactive | inactive | inactive | –
CCCC(O)C(CC)CO (stereo not given) | inactive | inactive | inactive | inactive | inactive | inactive | inactive | inactive | inactive | inactive | inactive | inactive | inactive | inactive | inactive | inactive | inactive | inactive | inactive | –
Cc1cccc2n[nH]nc12 | inactive | inactive | inactive | inactive | inactive | inactive | inactive | inactive | inactive | inactive | inactive | inactive | inactive | inactive | inactive | inactive | – | inactive | inactive | –
Oc1c(Cl)cc(Cl)c(Cl)c1Cc1c(O)c(Cl)cc(Cl)c1Cl | 21.6 µM (active) and 30.6 µM (active) and 26.6 µM (active) | 24.3 µM (active) | inactive | inactive | inactive | inactive | inactive | 18.2 µM (active) | – | – | – | – | – | – | – | – | inactive | – | – | 36.3 µM (active) and inactive
Cc1cc(=O)n(-c2ccccc2)n1C | inactive | inactive | inactive | inactive | inactive | inactive | inactive | inactive | – | – | – | – | inactive | inactive | inactive | inactive | inactive | – | inactive | inactive
Cc1cccc(C)c1O | inactive | inactive | inactive | inactive | inactive | inactive | inactive | inactive | inactive | inactive | – | inactive | inactive | inactive | inactive | – | inactive | inactive | inactive | –
